Inconclusive results are not listed. A number with no mark means an inactive call. Active and inactive are the calls of the source. Calls come from the whole dose curve; as a rule, active = well fitted curve in the direction sought with a large enough effect; inconclusive = small, poorly fitted or top-dose-only effect, or another doubt; inactive = no such curve, though single readings can be large or run the other way.
Test: qHTS Assay for Identifying Gametocytocidal Compounds (AID 743244);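 for max response: actives lower the fluorescent signal which means gametocytes are killed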
Settings: P. falciparum 3D7 stage III-V gametocytes, alamarBlue, 72 h; max response: active compounds read low
Summary of the method: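 In this qHTS viability screen, late-stage 3D7 gametocytes are incubated with compound for 72 h, then with alamarBlue for 24 h; reduced resorufin fluorescence marks killing.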
% is set by controls: 0 for no effect and ±100 for the full control effect; potency is the fitted concentration of half-maximal effect.

SMILES	max response	Potency
OC1C(O)C(O)C(O)C(O)C1O (stereo not given)	0.49%	–
N[C@H](C(=O)O)[C@@H](O)c1ccc(O)c(O)c1	1.39%	–
Cc1cc(C)cc(OCC2CNC(=O)O2)c1 (stereo not given)	-6.82%	–
FC1(F)C(F)(F)C(F)(F)C2(F)C(F)(F)C(F)(F)C(F)(F)C(F)(F)C2(F)C1(F)F (stereo not given)	-4.02%	–
CCOC(=O)C(C#N)=C(c1ccccc1)c1ccccc1	-6.54%	–
CCOc1ccccc1OCCN[C@H](C)Cc1ccc(OC)c(S(N)(=O)=O)c1	5.89%	–
CN(C)CCOC(=O)C(c1ccccc1)C1(O)CCCC1 (stereo not given)	1.53%	–
CCN1CCCC(OC(=O)C(c2ccccc2)c2ccccc2)C1 (stereo not given)	-3.97%	–
Cc1c(-c2ccccc2)oc2c(C(=O)OCCN3CCCCC3)cccc2c1=O	3.61%	–
C[C@@]12C(=O)OC(=O)[C@]1(C)C1CCC2O1	-5.31%	–
CN1CCC[C@@H]1CCO[C@](C)(c1ccccc1)c1ccc(Cl)cc1	-0.809%	–
C[C@@H](O)[C@H]1C(=O)N2C(C(=O)O)=C(S[C@@H]3CN[C@H](CNS(N)(=O)=O)C3)[C@H](C)[C@H]12	13.8%	–
Cc1c[nH]c2ccccc12	0.215%	–
O=C(Nc1cccc(C2=NCCN2)c1)Nc1cccc(C2=NCCN2)c1	-7.84%	–
NS(=O)(=O)c1cc2c(cc1Cl)NC(CC1CCCC1)NS2(=O)=O (stereo not given)	17.3%	–
Cc1cccc(C)c1NC(=O)CN1CCCC1	20.5%	–
CCOC(=O)[C@H](CCc1ccccc1)N[C@@H](C)C(=O)N1[C@H](C(=O)O)C[C@@H]2CCC[C@@H]21	-0.0266%	–
CCCCCCCCCCC[C@@H](C[C@@H]1OC(=O)[C@H]1CCCCCC)OC(=O)[C@H](CC(C)C)NC=O	-7.75%	–
O=C(NCCc1c[nH]c2ccccc12)c1cccnc1	-3.02%	–
CC(=O)O[C@]1(C(C)=O)CC[C@H]2[C@@H]3C=C(C)C4=CC(=O)CC[C@]4(C)[C@H]3CC[C@@]21C	3.72%	–

SMILES	max response	Potency
CCOC(=O)Nc1ccc2c(c1)N(C(=O)CCN1CCOCC1)c1ccccc1S2	12.1%	–
O=[N+]([O-])c1cccc(S(=O)(=O)NCCNS(=O)(=O)c2cccc([N+](=O)[O-])c2)c1	1.36%	–
C#C[C@]1(O)CC[C@H]2[C@@H]3CCC4=CC(=O)CC[C@@H]4[C@H]3CC[C@@]21CC	6.28%	–
O=C(Nc1ccc([N+](=O)[O-])cc1)Nc1ccc([N+](=O)[O-])cc1	3.29%	–
CCCCC(CC)CN1CN(CC(CC)CCCC)CC(C)(N)C1 (stereo not given)	4.3%	–
CC(=O)Nc1ccc(OCC(O)CNC(C)C)cc1 (stereo not given)	-2.82%	–
NS(=O)(=O)Cc1noc2ccccc12	-3.32%	–
CCc1oc2ccccc2c1C(=O)c1cc(Br)c(O)c(Br)c1	-6.8%	–
CC(C)Cn1cnc2c1c(=O)n(C)c(=O)n2C	-4.05%	–
O=C1OC2(c3ccccc31)c1cc(Br)c(O)c(Br)c1Oc1c2cc(Br)c(O)c1Br	-3.43%	–
COc1ccc(-c2cc(C(F)F)nn2-c2ccc(S(N)(=O)=O)cc2)cc1F	25.1%	–
CC(=O)Nc1ncc([N+](=O)[O-])s1	-10.1%	–
O=S(c1cc(Cl)cc(Cl)c1O)c1cc(Cl)cc(Cl)c1O	11.4%	–
CCCCCCCCCCCCCC[N+](C)(C)Cc1ccccc1	–	8.91 µM (active)
Cc1cccc(C)c1NC(=O)CN1CCCCCC1	3.55%	–
NC(=O)C1(N2CCCCC2)CCN(CCCC(=O)c2ccc(F)cc2)CC1	6.95%	–
COc1cc(C(=O)NCc2ccc(OCCN(C)C)cc2)cc(OC)c1OC	1.8%	–
Nc1ccc(S(=O)(=O)Nc2cnc3ccccc3n2)cc1	-6.45%	–
OC(C#CCN1CCCC1)(c1ccccc1)c1ccccc1	-3.1%	–
OCc1ccccn1	-7.21%	–
